# Source: PubChem BioAssay AID1626 (SRMLSC, 2009)
# Out of some 220,000 compounds screened, about 2,000 (0.91%) were called active. Another 2% or so got no clear call; they are omitted. The list is a sample of the results. Results with a measured potency or affinity are listed apart. A number with no mark means an inactive call. Rule as the data show it: inconclusive = inhibition above about 80% without an active follow-up result; inactive = below that; test concentration not stated here.
# Experiment: M. tuberculosis H37Rv growth inhibitors, H37Rv strain (AID 1626);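 also: bacteria incubated seven days before Alamar blue readout; 0% = bacteria only wells and 100% = bacteria with antibiotic wells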
# Conditions: active compounds read high, concentration not given here
row,SMILES,inhibition
1,CCOC(=O)C1(CCc2ccccc2)CCN(Cc2ccc(O)cc2)CC1,1.73%
2,CCOC(=O)C1(CCc2ccccc2)CCN(Cc2nccn2CC)CC1,4.84%
3,Cn1cnnc1SCNC(=O)C(F)(F)F,-14.5%
4,COc1ccccc1-c1coc2cc(OC(=O)N3CCOCC3)ccc2c1=O,0.83%
5,CCN(CC)C(=O)Oc1ccc2c(=O)c(-c3ccccc3)coc2c1,8.19%
6,Cc1oc2cc(OC(C)C(=O)O)ccc2c(=O)c1Oc1ccccc1 (stereo not drawn),-9.62%
7,CCOC(=O)c1oc2cc(OC(C)=O)ccc2c(=O)c1-c1ccc(OC)c(OC)c1,-4.14%
8,COc1ccccc1-c1coc2cc(OC(=O)/C=C/c3ccccc3)ccc2c1=O,12.4%
9,CC(=O)Oc1ccc2c(=O)c(-c3ccccc3)coc2c1,71.2%
10,CCOC(=O)c1oc2cc(OCC(N)=O)ccc2c(=O)c1-c1ccc(OC)c(OC)c1,-2.49%
11,Cc1oc2cc(OCC(=O)O)ccc2c(=O)c1Oc1ccccc1,-10.7%
12,CCOC(=O)N1CCC(NC(=O)C2CCN(S(=O)(=O)c3ccc4c(c3)oc(=O)n4C)CC2)CC1,-3.61%
13,Cc1ccc(OCCNC(=O)c2cc(C(=O)NCCOc3ccc(C)cc3)cc([N+](=O)[O-])c2)cc1,1.97%
14,O=C1c2cc3ccccc3c(-c3ccccc3)c2C(=O)N1c1ccccn1,11.2%
15,O=C(C1CCC(N2C(=O)C3CC=CCC3C2=O)CC1)N1CCCCC1 (stereo not drawn),0.53%
16,COc1ccccc1-c1coc2cc(OCC(=O)OCc3ccccc3)ccc2c1=O,8.31%
17,N#Cc1c2ccc(OCC(N)=O)cc2n2ccccc12,5.54%
18,COc1ccc2c(C#N)c3ccccn3c2c1,8.95%
19,CCOc1ccccc1Oc1coc2cc(OCC(=O)O)ccc2c1=O,1.18%
20,CS(=O)(=O)Nc1ccccc1NS(C)(=O)=O,2.07%
21,Cc1nnc(SCC(=O)NCc2ccc(Cl)cc2)[nH]c1=O,-5.88%
22,CC(=O)c1cccc(NC(=O)CC2S/C(=N/N=C/c3ccccc3)NC2=O)c1 (stereo not drawn),5.53%
23,Cc1ccc(C(=O)CC(=O)c2cccc(F)c2)c(O)c1,21%
24,O=C(CC(=O)c1ccccc1O)c1ccc(F)cc1,-0.45%
25,N=C1C(c2ccccc2)=C(O)CN1c1cccc(S(=O)(=O)Nc2cccc(C(F)(F)F)c2)c1,71.6%
26,CCc1ccc(NC(=O)C(C)OC(=O)C2CCC(=O)N2)cc1 (stereo not drawn),-4.48%

row,SMILES,inhibition
1,Cc1ccccc1NC(=S)NCCc1ccccn1,1.47%
2,Cc1cc(C)cc(N(CC(=O)NCC2CCCO2)C(=O)CN2C(=O)COc3ccccc32)c1 (stereo not drawn),-1.08%
3,COc1ccc(OCCOc2ccc(C)nc2[N+](=O)[O-])cc1,9.48%
4,CCC(CO)NCC#Cc1ccccc1 (stereo not drawn),-0.71%
5,CCC(CO)NCc1ccc(Br)cc1 (stereo not drawn),2.11%
6,CCN1CCN(C(c2cc3cccc(C)c3[nH]c2=O)c2nnnn2Cc2ccccc2)CC1 (stereo not drawn),-2.17%
7,O=[N+]([O-])C(=C1Nc2ccccc2N1)C(Cl)=C(Cl)Cl,0.64%
8,CCOC(=O)COc1cc([N+](=O)[O-])cc2cccnc12,3.26%
9,COC(=O)c1ccc(COc2cc([N+](=O)[O-])cc3cccnc23)cc1,-7.07%
10,Cc1ccc([N+](=O)[O-])c2cccnc12,-9.13%
11,O=[N+]([O-])c1ccc(O)c2ncccc12,79%
12,Clc1cc2cccnc2c2ccccc12,-3.53%
13,O=[N+]([O-])c1cc(F)c2cccnc2c1O,-0.05%
14,Oc1c(I)cc(I)c2cccnc12,76.2%
15,O=[N+]([O-])c1cc(Cl)c2cccnc2c1O,3.31%
16,CCOc1ccccc1CN1C(=O)c2ccccc2C1C(=O)NCC1CCCO1 (stereo not drawn),1.98%
17,Cc1cc(C)n2c(Br)c(CN3CC4CC(C3)c3cccc(=O)n3C4)nc2n1 (stereo not drawn),9.25%
18,Brc1ccccc1-c1cnco1,-1.43%
19,Cc1cccc(OCC(=O)N2CCN(C(=O)c3ccco3)CC2)c1,-15.9%
20,COc1ccc(-n2c(C)nc3c(cnn3-c3ccc(C)c(C)c3)c2=O)cc1,17.5%
21,O=c1cc(CSc2n[nH]c(-c3ccncc3)n2)nc2sccn12,1.39%
22,CCN(CC)C(=O)Oc1c(Cl)cc(Cl)c2cccnc12,4.99%
23,Oc1ccc(CN2CCc3ccccc3C2)c2cccnc12,1.81%
24,CN(C)C(=O)Oc1c(Cl)cc(Cl)c2cccnc12,1.37%
25,OCCN1CCN(Cc2cc(Cl)c3cccnc3c2O)CC1,-5.12%
26,CCOC(=O)CN1C(=O)S/C(=C/c2cc(C)n(C)c2C)C1=O,8.52%

row,SMILES,inhibition
1,CC(NCCN(C)C)C(=O)C12CC3CC(CC(C3)C1)C2 (stereo not drawn),6.21%
2,Cc1ccc(NCCC#N)cc1C,-1.15%
3,CCn1c(SCC(=O)NCc2ccccc2)nnc1-c1ccccc1O,-6.19%
4,CCOc1cc(/C=N/NC(=O)CSc2nncn2C)ccc1OCc1ccccc1,-1.69%
5,CCOC(=O)c1[nH]ncc1CN1CCC(Cc2cccc(OC)c2)(C(=O)OCC)CC1,-9.77%
6,O=C(OCC(=O)N1CCCc2ccccc21)c1cncc(Br)c1,-11.1%
7,Cn1c(O)c(C(c2ccncc2)c2c(O)n(C)c(=S)n(C)c2=O)c(=O)n(C)c1=S,-3.3%
8,OCc1cn(-c2ccccc2)nc1-c1ccc(-c2nn(-c3ccccc3)cc2CO)cc1,-1.67%
9,COc1ccc(-c2nn(-c3ccccc3)cc2CO)cc1,5.02%
10,O=C(O)Cc1cn(-c2ccccc2)nc1-c1ccccc1,3.9%
11,Cc1ccc(-c2nn(-c3ccccc3)cc2CSC(=N)N)cc1,50.3%
12,Cc1cc(C)c(NC(N)=S)c(C)c1,5.56%
13,O=C(Nc1ccc2c(c1)Cc1ccccc1-2)c1cc2ccccc2o1,34.9%
14,CCOC(=O)/C(C(C)=O)=C1/OC(=O)c2ccccc21,2.35%
15,COc1ccc(N2CCN(S(=O)(=O)c3ccc(OC)cc3)CC2)cc1,6.85%
16,O=C(Nc1ccc(F)cc1F)C1(c2cccs2)CCOCC1,4.02%
17,CCOC(=O)c1c(NC(=O)CCc2ccc(CC)o2)sc(C)c1C,-6.75%
18,Cc1ccc(NC(=O)CCSCCC(=O)Nc2ccc(C)c(C)c2)cc1C,7.02%
19,CCc1ccc(CCC(=O)Nc2ccc(C(C)=O)cc2)o1,7.37%
20,CCc1ccc(CCC(=O)Nc2ccc(C)cc2C)o1,12.7%
21,O=C(CCC1COc2ccccc2O1)Nc1cccnc1 (stereo not drawn),-8.19%
22,Cc1cc(C)nc(NS(=O)(=O)c2ccc(NC(=O)CCC3COc4ccccc4O3)cc2)n1 (stereo not drawn),0.51%
23,COC(=O)CCC(=O)Nc1ccc(OC)cc1,1.4%
24,CCc1ccc(CCC(=O)Nc2ccc(S(N)(=O)=O)cc2)o1,1.79%
25,O=[N+]([O-])c1ccc(C2CCCC/C2=N/OCc2ccccc2F)c([N+](=O)[O-])c1 (stereo not drawn),0.93%
26,CC1CC(=O)c2cnc(Nc3cccc(C(F)(F)F)c3)nc2C1 (stereo not drawn),2.97%

row,SMILES,inhibition
1,O=C(Cn1nc(-c2ccccc2)c2ccccc2c1=O)NCC1CCCO1 (stereo not drawn),8.76%
2,Cc1ccc(-n2c(C)cc3c2CCCC3=O)cc1,-0.32%
3,COC(=O)c1ccc(C(C(=O)NC2CCCCC2)N(C(=O)Cc2cccs2)C2CC2)cc1 (stereo not drawn),-2.62%
4,COc1ccc(CCNC(=O)C2CCN(c3ccc(N4CCOCC4)nn3)CC2)c(OC)c1,6.05%
5,c1cnc2nc(-c3ccc4c(c3)OCO4)cn2c1,-8.76%
6,COc1ccc(-c2nc3ncccn3c2Br)cc1,-1.31%
7,CC(NC(=O)COC(=O)Cc1ccsc1)c1ccccc1 (stereo not drawn),-0.56%
8,O=C(NCc1ccccc1)N(Cc1cc2cc3c(cc2[nH]c1=O)OCCO3)CC1CCCO1 (stereo not drawn),-1.33%
9,CC1CCN(Cc2c(C#N)c3ccccc3n2C)CC1,-4.52%
10,Cc1nc(Nc2c(Cl)cccc2Cl)sc1C(=O)Nc1ccccc1,10.3%
11,Cc1nc(Nc2ccccc2)sc1C(=O)Nc1ccccc1,21.1%
12,O=C(OCC(=O)c1ccc[nH]1)c1ccc(S(=O)(=O)N2CCCCC2)cc1,-10.2%
13,S=c1[nH]nc(COc2ccccc2)n1/N=C/C=C/c1ccccc1,12.1%
14,CCN(CC)C(=O)N1CCN(S(=O)(=O)c2ccc(C)cc2)CC1,-9.01%
15,O=C(COc1ccccc1)Nn1c(-c2ccccc2)nc2ccccc2c1=O,-3.31%
16,O=C(N/N=C/c1ccncc1)c1ccc(NS(=O)(=O)c2cccs2)cc1,-0.88%
17,c1ccc(N2CCN(c3cnc4ccccc4n3)CC2)cc1,5.67%
18,COc1ccc(N2CCN(c3cnc4ccccc4n3)CC2)cc1,-9.34%
19,CC(C)C(NS(=O)(=O)c1cccc2nsnc12)C(=O)NCCC1=CCCCC1 (stereo not drawn),-3.27%
20,Cc1[nH]n(-c2ccccc2)c(=O)c1C(C[N+](=O)[O-])c1ccccc1Cl (stereo not drawn),3.54%
21,O=c1[nH][nH]c(-c2ccccc2O)c1C(C[N+](=O)[O-])c1ccccc1 (stereo not drawn),6.94%
22,Cc1ccc(C(C[N+](=O)[O-])c2c(-c3ccccc3O)[nH][nH]c2=O)cc1 (stereo not drawn),4.79%
23,Cc1[nH]c2ccccc2c1C(C[N+](=O)[O-])c1cccc(O)c1 (stereo not drawn),6.89%
24,Cc1cc(O)c(C(C[N+](=O)[O-])c2ccc(Cl)cc2Cl)c(=O)o1 (stereo not drawn),2.19%
25,Cc1cc(O)c(C(C[N+](=O)[O-])c2ccc(Cl)cc2)c(=O)o1 (stereo not drawn),6.11%
